Measurements reported in the supplement of paper PMC3334620.
Whole data set: some 33,000 sequences, median “E-score (-0.5 to 0.5)” near -0.041, cut for the highest 2% near 0.37. Only a selection was taken, and the highest values are over-represented in it overall.

Target: T1, Ecm22 (UniProt Q05958)
T1 sequence: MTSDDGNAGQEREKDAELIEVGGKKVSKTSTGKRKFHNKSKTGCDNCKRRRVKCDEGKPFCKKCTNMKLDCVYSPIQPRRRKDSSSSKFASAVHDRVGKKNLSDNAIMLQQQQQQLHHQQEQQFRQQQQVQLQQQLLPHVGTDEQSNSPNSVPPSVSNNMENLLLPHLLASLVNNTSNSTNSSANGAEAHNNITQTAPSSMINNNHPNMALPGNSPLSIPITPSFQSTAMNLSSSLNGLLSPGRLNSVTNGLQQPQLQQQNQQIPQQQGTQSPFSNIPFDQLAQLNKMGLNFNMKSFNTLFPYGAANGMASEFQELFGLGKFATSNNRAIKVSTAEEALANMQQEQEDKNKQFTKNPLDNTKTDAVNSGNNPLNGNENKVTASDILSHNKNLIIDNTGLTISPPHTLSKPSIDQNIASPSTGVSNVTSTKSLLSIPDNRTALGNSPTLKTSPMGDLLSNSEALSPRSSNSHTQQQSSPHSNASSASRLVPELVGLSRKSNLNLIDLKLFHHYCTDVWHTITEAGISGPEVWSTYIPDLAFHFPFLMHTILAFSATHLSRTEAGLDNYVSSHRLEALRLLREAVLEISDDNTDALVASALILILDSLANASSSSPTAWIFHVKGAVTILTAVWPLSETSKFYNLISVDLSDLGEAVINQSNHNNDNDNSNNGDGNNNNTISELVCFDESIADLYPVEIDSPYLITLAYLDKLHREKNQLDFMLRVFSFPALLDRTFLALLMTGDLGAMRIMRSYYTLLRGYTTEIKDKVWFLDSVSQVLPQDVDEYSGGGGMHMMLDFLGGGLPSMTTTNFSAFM
Assay: PBM E-score (8-mer binding enrichment) (E-score (-0.5 to 0.5)); higher = stronger / more preferred TF binding
Conditions: protein concentration: 200 nM; construct: GST-full length
Protocol: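 Universal 'all 10-mer' protein binding microarrays (Agilent AMADID 015681) probed with GST-tagged S. cerevisiae TFs (full-length or DBD) made by in vitro transcription/translation (PURExpress), about 100-200 nM. Bound TF was detected with fluorescent anti-GST. Each ungapped 8-mer (which stands for itself and its reverse complement) is scored by the PBM enrichment score (E-score), a modified Wilcoxon-Mann-Whitney statistic from -0.5 to +0.5, computed with the Universal PBM Analysis Suite. Scale: above 0.35 generally sequence-specific binding.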

Sequence	PBM E-score
ATACGGAG	0.385
AATATCTA	-0.0604
ACGACCTC	0.337
CCGTCGTC	0.0655
ACGAGACG	0.394
ACGAAATC	0.285
CGGTTCGC	0.151
TAAGGATA	0.00857
GAAAGATC	0.0489
ACGACGTA	0.414
CCGAACGA	0.357
CCGCTATC	0.0478
AAATCCTG	0.015
GGTCGTAC	0.482
GAATCGTA	0.38
ACGAAACA	0.335
AGTGGAGA	-0.128
ACGAGACA	0.315
CGTTTCGA	0.202
ACGAGACT	0.348
TCGGTTAA	0.387
TAAACGCA	0.292
ACTCGTAC	0.484
CAGGTACG	0.423
ACGAAACT	0.369

Sequence	PBM E-score
AAGCGTGT	-0.18
CGTATAAC	0.473
TATACGGA	0.439
AGGCCGAC	-0.106
CTCGTAAG	0.44
ACGAAAGG	0.33
CCCGTTCG	0.196
CTCGTGGA	-0.0176
CAGGGCAG	-0.104
ACCGTAGG	-0.172
AACGTACC	0.297
ATCCAAGC	-0.231
ACGAGGGG	0.365
TCGCTAAA	0.34
AGACGACA	0.0702
AGATTCCT	-0.227
TCCTGAAA	-0.00548
CTCAGTTA	-0.187
AGTACCCA	-0.208
ATACGGCG	0.406
ACGAGTAT	0.382
CCACGAGG	0.00398
CCAACTTA	-0.115
AACGACGG	0.444
AGCCTTAC	-0.108

Sequence	PBM E-score
CTCCGTTA	0.0433
ACGCTACG	0.382
TACGTAGA	0.133
AATGGAAA	-0.198
AATAAGGC	-0.225
CAGGAAAA	-0.019
TGGGTAAA	0.0399
CAGCAATG	-0.198
GGTCGTTA	0.339
GAGAGCAC	-0.00667
CATACGCC	0.182
AGTTTGGC	-0.00953
CGACTGAA	0.163
GTCGTTTA	0.491
ACACGACG	0.251
CTCGTTAC	0.371
GCGTACGC	0.178
ATCTCGTC	0.158
CACGGTTA	0.0472
GAAGTCCC	-0.172
TTCAAGAA	0.0932
ATATAGGC	-0.00233
CAACGAAA	0.278
AAACGGCT	0.259
AGGCCGTA	0.384

Sequence	PBM E-score
AGTACACG	0.238
ACGAGAAG	0.313
GGATGGTA	-0.0324
GGGGACTA	-0.242
ATAGTCGC	0.146
AAAGCAGG	-0.203
CGGGTCTC	0.00746
AACGCGTT	0.212
GCATAGGC	-0.178
ACTAAACG	0.457
TACGTTCA	0.276
CCACGAAC	0.201
ACTTACGC	-0.137
AGTACGAT	0.407
ATGACGGC	-0.236
GGAGTAAA	0.0078
ACTGGAAA	-0.0956
ACTGGCAT	-0.182
ACAGGTCC	-0.142
CATATACG	0.445
ATTCATAC	0.161
ACCAGAAG	-0.0736
AGCTGTAT	-0.124
CGTCCGCC	-0.111
ATACGAAG	0.466

Sequence	PBM E-score
ATGTACGA	0.477
AGCAATAA	-0.127
GAAACGAA	0.414
AGTACCAA	-0.119
GGACGACC	-0.107
CTTACCTA	-0.117
GACCAGGA	-0.0856
CTACGAAC	0.369
TAAACGAA	0.488
GCACGGAA	-0.094
CCGCAATA	0.0155
GGCTACAA	0.042
AATACGAC	0.429
CCGTTTAC	0.416
CGTATAGA	0.458
AGTACGCA	-0.0459
CCTATACA	-0.00901
CGTGGACC	-0.108
ATAATTAT	0.311
ATGGTCTG	-0.0872
ACGGGGGA	0.16
TCACGAGA	0.0348
AGAGGCCA	-0.203
TCAACGAA	0.187
CGACGAGC	0.162

Sequence	PBM E-score
CGTACGCA	0.36
ATACGTAT	0.374
AGGAGCTC	-0.0307
CGGTATAA	0.161
AGGCCCCA	-0.182
CACGAATC	0.0959
GGGAACCA	-0.215
CCTAGGAG	-0.239
CGTTCCTC	0.452
CTGAACGC	0.023
CCTCGGCA	0.165
CCGAGCTA	0.101
CCGATACG	0.326
CTTCTGTC	-0.199
GATACGGC	0.32
AAGCGTTA	0.00424
CGCTCGGA	0.252
ATTCGCGG	-0.00497
AGTAGCGA	0.153
ACGAACGC	0.362
CCGAGGTC	0.11
AATTCGTC	0.0772
ACGACGGG	0.393
AATCGACC	-0.0105
ACAATCGC	0.226

Sequence	PBM E-score
AGTCGTCC	-0.0209
ACTCGTAG	0.34
GGTACCGA	0.103
GGCCGTAC	0.419
GTACGGGA	0.419
AGGTATTA	-0.0627
GCGAACAC	0.0536
CCTTTTCC	0.055
GGGTGGAA	-0.284
GATACGAC	0.464
GAAAAGAA	0.0308
AAACGGGT	0.319
GGTACGGA	0.413
CAGGGTAG	-0.148
ATGGTTAG	-0.0935
CACCGTAA	0.277
TCGAGAAA	0.0202
GACCCTCC	0.00379
TACGTACA	0.328
CCCGTATC	0.327
ATTGACTC	-0.0667
GGAAATCC	-0.00159
GACCTGAC	-0.172
GGGTACGA	0.491
ACCGATAA	0.116

Sequence	PBM E-score
ATCTTTGA	-0.00074
CATACGAG	0.481
GATGTTGC	0.00895
CACACATC	-0.226
CCGCTACG	0.339
AGTATGAC	0.0876
AACCGAAT	0.284
GCAGCCGC	-0.0784
GTTAACTA	0.106
ACGCCAGG	0.0457
CCTAAACG	0.407
GACGACGC	0.145
CGCTTGGC	0.0372
GAACCTTC	-0.126
ACGAGCCA	0.404
CTCGCTGA	-0.0623
CAACGATG	0.207
GCGTACTA	0.152
CGATGGAA	0.0222
CCTTCGTC	0.0674
AGTTTAAG	-0.127
CATAAACC	-0.0464
CCTTCCGC	-0.184
CCGCTTAA	0.291
ACATAGCA	-0.131

Sequence	PBM E-score
AGCGCACG	0.097
AATATACT	-0.0273
AGACCCGC	-0.00174
GGTTTATA	0.152
ATGACGTG	-0.166
TAAGTGCA	0.0499
AGGAGGAT	-0.157
CGTACTTA	0.375
ACGAACGT	0.307
CGCGCGGC	0.225
ATCACTAA	-0.0903
GCGTTTCA	-0.0209
CAGCCGGC	0.0272
ATTCTACA	0.0155
ACGAGAGC	0.399
ATTCTCGA	0.168
GTCCTGGA	-0.225
CATACGGG	0.36
ACGTACGG	0.362
CCCGTAGG	-0.158
CAATCGTG	-0.215
CAGGAAGG	-0.357
CCCGTAAC	0.189
TCGCTTAA	0.394
GGGGCAGA	-0.0715

Sequence	PBM E-score
GCCGGTAC	0.129
ACGAACCC	0.28
GACTTCGC	0.232
CGGCTCAC	-0.0852
ATAGTGCC	0.0559
CCCTCGTA	0.477
CGTACGGC	0.385
ATCGCCGA	0.00202
ATCGTACG	0.437
ACCGATAT	0.138
ACTCGCAG	0.0817
ATTGTACA	-0.0596
ACGATAAT	0.309
GTTCGTTA	0.356
AAACGGTG	0.376
AGAGGCTA	-0.209
ACACGAGA	0.265
ACGACAGT	0.382
AGACCTTG	-0.252
CATACGAC	0.451
AGGGTTAT	-0.0839
CTTACGCC	0.0486
GCACCGTA	0.371
AACCCCGT	0.0296
AAACGAGG	0.476

Sequence	PBM E-score
ACCTACCG	-6e-05
CGCCAGAC	0.00345
CCGTACGA	0.445
ACATGGGC	-0.263
CCGTTTAA	0.441
CCGAGGCC	0.117
ATTCCGTA	0.284
GCAGGACA	-0.0743
GATCGTGC	0.0469
CTGACCCA	-0.312
ACATCGTA	0.423
ACAAGCCG	-0.0164
CACGAGTG	0.106
ACGGCGAG	0.214
ACTATCCT	-0.133
CATACGTC	0.0749
CTGCGGGC	-0.163
ACGAGTTA	0.422
CGTACAAC	0.434
AATTCGTG	-0.036
ATAGTACA	0.151
CGTAAAGA	0.389
CGGGACAC	-0.0319
CGACGAGA	0.08
TAATCATA	-0.0103

Sequence	PBM E-score
ACTGGCCA	-0.206
GGCTCGAA	0.0317
GAGAACCA	-0.098
AGTACCCC	-0.0697
AAATCTCT	-0.0179
AAGCGCGT	0.0575
AACCGTTA	0.0731
GAAGTCGC	0.108
AGTCGTTG	0.184
AGGTCGTG	-0.13
CAGCTAGA	-0.0476
CCGTATAC	0.456
CCGGTCAC	-0.0785
ACGGTTGA	0.0702
TAGAACGA	0.429
AGACGAAC	0.295
GTTACGGA	0.233
CGTAAATC	0.349
ACGTACGC	0.239
GACGTTCC	0.141
AAGAGTAT	-0.113
TAGTCCAA	-0.157
CAGATGGA	0.0554
GGGTCCTA	-0.218
ACCGTGCG	0.161

Sequence	PBM E-score
CCTACCTC	-0.0998
GCTGCCTA	-0.101
ACTCGTAT	0.479
CTTGCCGA	-0.0634
CGATCTAA	0.0461
CAACGACG	0.351
AACATTCT	-0.0433
CTGCGGGA	-0.163
CCTTTACG	0.329
ACGATACG	0.383
AGCCGTAG	0.0779
ACGTTTAA	0.365
CTACGAGC	0.413
AACGAAGT	0.419
ACACCCCT	-0.271
AACCCGGC	0.11
GCATTTAC	-0.0379
GTACGGAC	0.372
AGCCGGAA	-0.0725
ATCGATTG	0.0987
CCAACGAC	0.0154
ACATGCCC	-0.0896
CTGCTCTA	0.0645
CCTGTACC	-0.0544
AGGAGGTG	-0.298

Sequence	PBM E-score
TACGAAAA	0.423
AAATTGAA	-0.166
AGGAACGC	0.208
AACGACTG	0.393
ATCGTTCA	0.402
TCCCTAAA	-0.00662
AAGTGCAA	-0.0854
GGACGAGA	0.0358
CTAACCGC	0.0805
AGTCGTCG	0.01
CCTTCCTC	-0.0948
AACGAATG	0.429
GGTTCCGA	-0.00514
CTACGGTC	0.0518
ACTGGTAA	0.0597
GCTCGTCC	-0.109
ACACGGGC	-0.0743
TAATCGGA	0.16
ACGAACAG	0.282
ACTCGTTA	0.348
CATACCGC	-0.0365
AACGACGA	0.444
CGAACGTC	0.0995
